# Assay results reported in PubChem BioAssay (NCATS).
# Records with an inconclusive call do not appear. Where a call stands in place of a potency, no number is given. Calls of active or inactive are those of the source. Unless noted, calls come from the whole dose curve; as a rule, active = well fitted curve in the direction sought with a large enough effect; inconclusive = small, poorly fitted or top-dose-only effect, or another doubt; inactive = no such curve, though single readings can be large; an effect the other way counts as inactive or inconclusive.
# How the values were obtained:
# [1] = target: ATP-dependent 6-phosphofructokinase (Trypanosoma brucei brucei) (UniProt O15648); test: qHTS Assay to Find Inhibitors of T. brucei phosphofructokinase: hit validation (AID 492961);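 note: luminescence reports ADP formed as PFK phosphorylates fructose-6-phosphate with ATP; series mostly up to about 51 µM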
# Method in brief: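 Measures ADP output of PFK (1.25 nM) at 0.1 mM ATP, 0.5 mM F6P, pH 8.0 TEA buffer with 5 mM MgCl2. No-enzyme wells define full inhibition; uninhibited enzyme wells define zero.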
# [2] = qHTS for Inhibitors of Plasmodium falciparum (DD2) proliferation (AID 504314);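 note: parasite DNA measured by SYBR Green fluorescence after red cell lysis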
# Method in brief: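 Parasite proliferation measured as SYBR Green signal from Plasmodium DNA, mature erythrocytes lacking DNA. 72 h incubation, 37C; activity scaled between vehicle and 0.29 uM artemisinin, with correction from vehicle-only plates.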
# [3] = qHTS for Inhibitors of Plasmodium falciparum (GB4) proliferation (AID 504315); note: nearly all actives have a fitted effect of over 50% in size
# Method in brief: (§1)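 Parasite growth measured as SYBR Green DNA fluorescence (ex 485, em 535 nm) after overnight lysis following 72 h culture at 37 °C, 0.3% parasitemia, 2.5% hematocrit. Values normalized against DMSO and 0.29 uM artemisinin controls, with plate-stack correction.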
# [4] = qHTS for Inhibitors of Plasmodium falciparum (7G8) proliferation (AID 504316); note: series mostly up to about 6.7 µM; nearly all actives have a fitted effect of over 65% in size
# Text: Plasmodium falciparum is a virulent malarial parasite that kills 1-2 million people worldwide each year. Malaria not only inflicts tremendous suffering and morbidity on the human population, but has dramatically influenced the course of civilization with profound sociological and economic implications (Shah, S. 2010). Transmitted by mosquitoes, the sporozoite form of the parasite enters the blood stream to infect hepatocytes, where they become merozoites that infect red blood cells (erythrocytes). Within erythrocytes, merozoites begin a […] cycle of growth and division, after which the parasite is released to infect new red blood cells. Gametocytes, which form within erythrocytes as well, circulate in the bloodstream and are ingested by the mosquito, thereby completing the life cycle (see CDC website). To profile malarial lines for differential chemical responses and to identify inhibitors of malarial growth, an assay that measures P. falciparum growth and replication within erythrocytes was employed. This assay uses a DNA binding fluorescent dye (SYBR Green) to detect parasite DNA following cell lysis. Because mature erythrocytes lack DNA, only Plasmodium-derived DNA is detected. The P. falciparum line cp250, derived from a malarial isolate from Cambodia, (Mu, J., et al. 2010) was added to the panel of lines, Dd2, HB3, 7G8 and GB4 in this study. […]
# [5] = qHTS for Inhibitors of Plasmodium falciparum (CP250) proliferation (AID 504320)
# Method in brief: as §1
# [6] = target: Thyrotropin-releasing hormone receptor (Homo sapiens) (UniProt P34981); test: qHTS for Small Molecule Agonists and Allosteric Enhancers of Human TRH Receptor: Validation Screen for Agonists (AID 493127;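 active = calcium activation more than 3 SD above the typical response in the agonist read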;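 note: intracellular calcium rise by fluo-8 fluorescence before TRH EC20 addition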); settings: TRH receptor agonist cell assay; at 2 µM; stronger effect = higher value
# Text: NIH Chemical Genomics Center [NCGC]
# NIH Molecular Libraries Probe Centers Network [MLPCN]
# Assay Submitter (PI): Marvin Gershengorn
# This project aims to identify small drug-like molecules that activate (agonists) the thyrotropin releasing hormone (TRH) receptor (TRHR) or enhance its TRH-stimulated activity (allosteric enhancers). TRHR, a drug-accessible cell surface receptor expressed in specific brain regions, and its ligand TRH have been implicated in several central nervous system disorders, including depression and anxiety. Small molecule TRHR agonists or allosteric enhancers that are metabolically stable and able to cross the blood-brain barrier might serve as probes to elucidate the roles of brain TRH receptors in animal models, and might be valuable as lead compounds for the development of drugs to treat patients with central nervous system disorders.
# Upon TRHR-Gq activation in TRHR cells, intracellular calcium is released from stores in the endoplasmic reticulum. […] This validation screen measures compound-induced activation of calcium release.
# For the HTS assay freshly prepared cells are plated at a density of 2000/well in 3 ul of complete DMEM medium containing 10% serum in 1536-well plates and cultured over night at 37 C in a humidified incubator with 5% CO2. The next day, 2 ul of a no wash calcium dye (ABD Bioquest) was added to the cells and plates were incubated at room temperature for 1 hour. For the assay, assay plates were loaded into the FDSS kinetic plate reader. A 10 cycle (1 second/cycle) baseline measurement is taken and then the FDSS online 1536 pintool delivers 23 nl of compound library (as well as TRH controls) to the plate. The plate is measured for kinetically at 1 cycle/sec for 180 seconds and is considered to be the agonist portion of the assay (eg, compounds which activate a positive calcium response during this portion are flagged as potential agonists). Following the 180 second read, 1 ul of either an EC20 (positive modulation assay) is delivered by an onboard pipette head. Measurements are taken kinetically for an additional 180 seconds.
# TRHR FDSS Screening Protocol
# 1. Reagent, 3 uL 2000 cells/well 1536 TC treated Black plate in media containing 10% FCS
# 2. Time, 18 hours, 33.5C 5% CO2 (cells grown at 37C)
# 3. Reagent, 2 uL ABD fluo-8 Ca dye
# 4. Time, 30 min-1.5hrs hours, Room temp (6 plates/batch)
# 5. Detector, EX 480/EM 530C, FDSS 10 cycles baseline (1sec/cycle)
# 6. Compound, 23 nL of stock solution from library
# 7. Detector, EX 480/EM 530C, FDSS 230 cycles (1sec/cycle) Agonist mode
# 8. Compound, 1 ul EC20 of TRH made up in HEPES HBSS, 10 nM final
# 9. Detector, EX 480/EM 530C, FDSS 100 cycles (1sec/cycle) Potentiator mode
# [7] = target: Galactokinase (Homo sapiens) (UniProt P51570); test: qHTS Validation Assay for Inhibitors of Human Galactokinase (GALK) (AID 493189)
# Method in brief: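 GALK (5 nM) with 35 uM ATP and 100 uM galactose in HEPES pH 8.0 with MgCl2, NaCl, DTT and BSA. Reaction ran 1 h at room temperature. Residual ATP read by Kinase-Glo Plus luminescence.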
# [8] = Validation screen for small molecules that induce DNA re-replication in SW480 colon adenocarcinoma cells (AID 504364)
# Method in brief: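 Read-out: total Hoechst intensity of nuclei by fluorescence scanning imager; hits raise the fraction of nuclei with elevated DNA content. Cells received compound for 48 hr at 37 C before a 40 min stain.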
# [9] = Validation screen for small molecules that induce genotoxicity in human embryonic kidney (HEK293T) cells expressing luciferase-tagged ELG1 (AID 493106); settings: luminescence; note: potency is the fitted concentration of half-maximal effect
# Method in brief: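 qHTS format; 2,000 HEK293T ELG1-luc cells/well; 23 nL compound via pin tool; 16 hr, 37 °C/5% CO2; ONE-Glo, 30 min RT; luminescence read.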
# [10] = Nrf2 qHTS screen for inhibitors: Validation (AID 493153; active = well fitted inhibition curve with a large enough effect in the main read-out, with a control signal flat, not every such curve was filed as active); settings: viability change: measured here: cytotoxicity max response
# Method in brief: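 Concentration-response test in A549 ARE_Fluc reporter cells (5% FBS OPTI-MEM), compound exposure 18-24 h at 37°C, 5% CO2. Cell viability measured first by CellTiter-Fluor fluorescence; ARE-driven luciferase luminescence then measured as Nrf2 activity.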
# Galactokinase (Homo sapiens), sequence (P51570 whole entry, looked up): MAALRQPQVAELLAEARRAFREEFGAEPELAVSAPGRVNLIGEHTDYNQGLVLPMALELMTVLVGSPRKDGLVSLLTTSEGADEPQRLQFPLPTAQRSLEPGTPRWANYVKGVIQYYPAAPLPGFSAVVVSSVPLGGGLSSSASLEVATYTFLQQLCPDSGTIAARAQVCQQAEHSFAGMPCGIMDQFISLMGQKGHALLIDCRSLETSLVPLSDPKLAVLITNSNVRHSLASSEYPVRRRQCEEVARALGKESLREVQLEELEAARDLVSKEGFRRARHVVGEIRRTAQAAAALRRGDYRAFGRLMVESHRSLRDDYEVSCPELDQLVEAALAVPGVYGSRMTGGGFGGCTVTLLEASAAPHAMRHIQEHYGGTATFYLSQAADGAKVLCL
# Thyrotropin-releasing hormone receptor (Homo sapiens), sequence (P34981 whole entry, looked up): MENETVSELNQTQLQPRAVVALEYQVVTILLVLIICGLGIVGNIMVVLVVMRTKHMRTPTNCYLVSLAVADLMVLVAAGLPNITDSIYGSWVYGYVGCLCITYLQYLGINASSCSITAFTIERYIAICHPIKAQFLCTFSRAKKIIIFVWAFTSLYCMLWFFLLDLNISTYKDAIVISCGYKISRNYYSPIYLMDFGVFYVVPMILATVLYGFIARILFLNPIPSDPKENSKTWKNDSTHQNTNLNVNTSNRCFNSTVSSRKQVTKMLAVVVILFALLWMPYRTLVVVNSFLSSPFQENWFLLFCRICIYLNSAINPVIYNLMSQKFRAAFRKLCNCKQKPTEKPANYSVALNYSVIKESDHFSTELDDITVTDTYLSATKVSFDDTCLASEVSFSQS
# ATP-dependent 6-phosphofructokinase (Trypanosoma brucei brucei), sequence (O15648 whole entry, looked up): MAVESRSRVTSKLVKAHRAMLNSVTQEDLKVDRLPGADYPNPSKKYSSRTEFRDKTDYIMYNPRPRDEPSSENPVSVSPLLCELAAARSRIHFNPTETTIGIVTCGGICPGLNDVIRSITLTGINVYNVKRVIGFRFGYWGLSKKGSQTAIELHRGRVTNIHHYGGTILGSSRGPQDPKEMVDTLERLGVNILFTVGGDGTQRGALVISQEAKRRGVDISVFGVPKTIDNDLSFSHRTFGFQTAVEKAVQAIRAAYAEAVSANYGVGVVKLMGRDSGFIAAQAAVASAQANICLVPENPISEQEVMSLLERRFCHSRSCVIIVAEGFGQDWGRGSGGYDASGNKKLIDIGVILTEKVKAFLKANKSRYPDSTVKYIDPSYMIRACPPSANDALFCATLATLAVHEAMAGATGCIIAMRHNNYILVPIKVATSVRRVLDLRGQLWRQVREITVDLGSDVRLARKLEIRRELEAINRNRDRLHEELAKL
smiles,measurement,setting,value
CC/C(=C(/CC)c1ccc(OP(=O)(O)O)cc1)c1ccc(OP(=O)(O)O)cc1,Potency,[1],inactive
CC(C)(C)c1ccc2c(S(=O)(=O)O)c(C(C)(C)C)ccc2c1,Potency,[1],inactive
CN(C)CCCSc1ccccc1NC(=O)/C=C/c1ccccc1,Potency,[1],inactive
CCOC(=O)c1cc(-c2ccccc2)nc2ccc(C)cc12,Potency,[1],inactive
Cc1c(O)c(=O)ccn1C,outcome,[2],inactive
same,outcome,[3],inactive
same,outcome,[4],inactive
same,outcome,[5],inactive
CCN(CC)CCOc1ccc2nc(N(C)C)sc2c1,Potency,[1],inactive
C[C@@](Cc1ccc(O)c(O)c1)(NN)C(=O)O,activation,[6],0.562% (inactive)
same,outcome,[7],inactive
same,outcome,[8],inactive
O=[N+]([O-])c1c(Cl)cccc1-c1c[nH]cc1Cl,Potency,[1],inactive
CC(O)CN(C)C (centres undefined),Potency,[1],inactive
C(=C\c1ccncc1)/c1ccccc1,Potency,[1],inactive
O=C(O)Cc1cc(I)c(Oc2ccc(O)c(I)c2)c(I)c1,Potency,[1],inactive
O=C(OC1C[C@@H]2CC3C[C@H](C1)N2CC3=O)c1c[nH]c2ccccc12 (some centres undefined),Potency,[1],inactive
CCSc1ccc2c(c1)N(CCCN1CCN(C)CC1)c1ccccc1S2,Potency,[1],inactive
CCCCCc1ccc(C)cc1O,Potency,[1],inactive
CC1(O)CCC(C(C)(C)O)CC1 (centres undefined),Potency,[1],inactive
OB(O)O,Potency,[1],inactive
CCN(CC)C(=O)c1cccnc1,Potency,[1],inactive
O=P(O)(O)OC[C@H]1O[C@](O)(COP(=O)(O)O)[C@@H](O)[C@@H]1O,Potency,[1],inactive
O=c1[nH]c(=O)n([C@H]2C[C@H](O)[C@@H](CO)O2)cc1/C=C/Br,Potency,[1],inactive
same,activation,[6],0.938% (inactive)
same,outcome,[7],inactive
same,outcome,[8],inactive
CCCc1ccc(C(=O)O)cc1,Potency,[1],inactive
CN1C(C(=O)Nc2ccccn2)C(=O)c2sc(Cl)cc2S1(=O)=O (centres undefined),Potency,[1],inactive
O=P(O)(O)O,Potency,[1],inactive
Cc1cc(C)c(NC(=O)C[C@H](CC(=O)O)c2cccc3ccccc23)c(C(=O)N2CCC3(CCCC3)CC2)c1,Potency,[1],inactive
same,activation,[6],0.125% (inactive)
same,outcome,[7],inactive
same,outcome,[8],inactive
O=C1N=C2SCCN2C(=O)C1Cc1ccc(Cl)cc1 (centres undefined),Potency,[1],inactive
COc1ccc(/C=N/NC(=O)c2ccncc2)c(C(=O)O)c1OC,Potency,[1],inactive
OCCOCCOCCO,Potency,[1],inactive
O=C(O)CCC/C=C\C[C@@H]1[C@@H](/C=C/[C@@H](O)COc2cccc(Cl)c2)[C@H](O)C[C@@H]1O,Potency,[1],inactive
O=C(NCCNCC(O)COc1ccc(O)cc1)N1CCOCC1 (centres undefined),activation,[6],1% (inactive)
same,outcome,[7],inactive
same,outcome,[8],inactive
C#C[C@]1(O)CC[C@@H]2[C@H]3CCC4=CC(=O)CC[C@H]4[C@H]3C(=C)C[C@@]21CC,Potency,[1],inactive
OCl,Potency,[1],inactive
OCC(O)CO,Potency,[1],inactive
Oc1ccc(/C=C/c2cc(O)cc(O)c2)cc1,Potency,[9],2.91 µM (active)
same,activation,[6],0.812% (inactive)
same,outcome,[10],inactive
same,viability change,[10],-6.91%
same,outcome,[7],inactive
same,outcome,[8],inactive
O=C(CCCN1CCN2CCCC2C1)c1ccc(F)cc1 (centres undefined),Potency,[1],inactive
CCCCCCCCCCCC(=O)OCC(O)CO (centres undefined),Potency,[1],inactive
O=C(O)COc1ccc(CCNS(=O)(=O)c2ccccc2)s1,Potency,[1],inactive
CC(=O)NCCCS(=O)(=O)O,Potency,[1],inactive
